# Source: PubChem BioAssay (NCATS)
# Records with an inconclusive call do not appear. A call without a number means that no potency is given here. Calls of active or inactive are those of the source. Unless noted, the call rests on the fitted dose curve; in most records, active means well fitted curve in the direction sought with a large enough effect; inconclusive means small, poorly fitted or top-dose-only effect, or another doubt; inactive means no such curve, though single readings can be large; an effect the other way counts as inactive or inconclusive.
# Key:
# [1] = qHTS assay for measurement of the activity of small molecule inhibitors on Zika virus induced Caspase-3 activity in human astrocytoma cells (AID 1224859)
# Method in brief: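 Luminescent caspase-3/7 read-out (30 min reagent, room temperature) in human SNB-19 cells infected 6 h with ZIKV (2 FFU/cell) after 1 h compound pre-incubation; Data were normalised to uninfected and infected wells.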
# [2] = qHTS Screen of the MIPE 4.0 Collection Against Ewings Sarcoma (RDES) (AID 1259252); further: nearly all actives have a fitted effect of over 35% in size; further: potency means the concentration at half of the fitted maximal effect
# Method in brief: (§1)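 After a 4 h attachment period in RPMI/5% FBS, cells were pin-dosed with test compounds; DMSO served as negative and 9.2 uM bortezomib (final) as positive control. Luminescent CellTiter-Glo signal at 48 h defined viability.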
# [3] = qHTS Screen of the MIPE 4.0 Collection Against Ewings Sarcoma (EW8) (AID 1259255); further: nearly all actives have a fitted effect of over 35% in size; further: potency means the concentration at half of the fitted maximal effect
# Method in brief: as §1
# [4] = qHTS Screen of the MIPE 4.0 Collection Against Ewings Sarcoma (TC32) (AID 1259256); further: nearly all actives have a fitted effect of over 45% in size; further: potency means the concentration at half of the fitted maximal effect
# Method in brief: as §1
# [5] = P-glycoprotein substrates identified in KB-8-5-11 adenocarcinoma cell line, qHTS therapeutic library screen (AID 1346987); further: nearly all actives have a fitted effect of over 65% in size; further: potency means the concentration at half of the fitted maximal effect
# Method in brief: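 Human cervical adenocarcinoma KB-8-5-11 cells, selected in colchicine to over-express P-gp and assayed without it, were exposed for 72 h to titrated compounds. An ATP-based luminescent viability signal gave AC50.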
# [6] = NS1 protein of Zika virus - qHTS assay to identify small molecule inhibitors in human HEK 293 cells (AID 1347053); further: nearly all actives have a fitted effect of over 55% in size; further: potency means the concentration at half of the fitted maximal effect
# Method in brief: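 In this cell-based screen, HEK 293 cultures received compound for one hour before Zika MR766 at MOI = 0.5. NS1 was quantified 24 hours later by TR-FRET, normalized to virus-free wells and infected wells.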
# [7] = qHTS of pediatric cancer cell lines to identify multiple opportunities for drug repurposing: Primary screen for TC32 cells (AID 1347089); further: nearly all actives have a fitted effect of over 60% in size; further: potency means the concentration at half of the fitted maximal effect
# Method in brief: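 A viability screen of TC32 cells was run over 48 h, with primary MIPE doses spanning 0.78 nM–46 µM and NPC doses 0.59 nM–46 µM. ATP luminescence (CellTiter-Glo) served as the read-out.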
# [8] = qHTS of pediatric cancer cell lines to identify multiple opportunities for drug repurposing: Primary screen for DAOY cells (AID 1347090); further: nearly all actives have a fitted effect of over 55% in size; further: potency means the concentration at half of the fitted maximal effect
# Method in brief: (§2)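 Cell viability, CellTiter-Glo luminescence; 500-1,000 cells/well, 8- or 11-point titration, 48 h compound exposure at 37 degrees C, 5% CO2. Controls: DMSO neutral, bortezomib 2.3 µM final as positive.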
# [9] = qHTS Screen of the MIPE 4.0 Collection Against Ewings Sarcoma (TC71) (AID 1259253); further: nearly all actives have a fitted effect of over 40% in size; further: potency means the concentration at half of the fitted maximal effect
# Method in brief: as §1
# [10] = qHTS of pediatric cancer cell lines to identify multiple opportunities for drug repurposing: Primary screen for SJ-GBM2 cells (AID 1347091); further: potency means the concentration at half of the fitted maximal effect
# Method in brief: as §2
# [11] = P-glycoprotein substrates identified in KB-3-1 adenocarcinoma cell line, qHTS therapeutic library screen (AID 1346986); further: nearly all actives have a fitted effect of over 60% in size
# Method in brief: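 Dose-response cytotoxicity, KB-3-1 vs P-gp-high KB-8-5-11, no colchicine in assay medium. Read: CellTiter-Glo at 72 h.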
# [12] = qHTS assay to identify small molecule inhibitors of chordoma cells - UCH-2 (AID 1259356); further: series mostly up to about 46 µM
# [13] = Natriuretic polypeptide receptor (hNpr1) antagonism - Pilot counterscreen GloSensor control cell line (AID 1347045; calls by dose curve; further: series mostly up to about 38 µM)
# Method in brief: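 The SNP-driven cGMP luminescence signal (50 uM, 20 min, room temperature) was measured in GloSensor HEK293 control cells. Compounds were tested as a LOPAC titration series and preincubated for 30-50 min.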
# [14] = target: Atrial natriuretic peptide receptor 1 (Homo sapiens) (UniProt P16066); assay: Natriuretic polypeptide receptor (hNpr1) antagonism - Pilot screen (AID 1347049; calls by dose curve;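 further: HEK293 cells with hNpr1 and GloSensor cGMP luciferase stimulated by 0.1 nM hNppA; agonist-evoked cGMP luminescence read 20 min after hNppA addition; series mostly up to about 58 µM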)
# Chain of Atrial natriuretic peptide receptor 1 (Homo sapiens) (P16066 whole entry, looked up): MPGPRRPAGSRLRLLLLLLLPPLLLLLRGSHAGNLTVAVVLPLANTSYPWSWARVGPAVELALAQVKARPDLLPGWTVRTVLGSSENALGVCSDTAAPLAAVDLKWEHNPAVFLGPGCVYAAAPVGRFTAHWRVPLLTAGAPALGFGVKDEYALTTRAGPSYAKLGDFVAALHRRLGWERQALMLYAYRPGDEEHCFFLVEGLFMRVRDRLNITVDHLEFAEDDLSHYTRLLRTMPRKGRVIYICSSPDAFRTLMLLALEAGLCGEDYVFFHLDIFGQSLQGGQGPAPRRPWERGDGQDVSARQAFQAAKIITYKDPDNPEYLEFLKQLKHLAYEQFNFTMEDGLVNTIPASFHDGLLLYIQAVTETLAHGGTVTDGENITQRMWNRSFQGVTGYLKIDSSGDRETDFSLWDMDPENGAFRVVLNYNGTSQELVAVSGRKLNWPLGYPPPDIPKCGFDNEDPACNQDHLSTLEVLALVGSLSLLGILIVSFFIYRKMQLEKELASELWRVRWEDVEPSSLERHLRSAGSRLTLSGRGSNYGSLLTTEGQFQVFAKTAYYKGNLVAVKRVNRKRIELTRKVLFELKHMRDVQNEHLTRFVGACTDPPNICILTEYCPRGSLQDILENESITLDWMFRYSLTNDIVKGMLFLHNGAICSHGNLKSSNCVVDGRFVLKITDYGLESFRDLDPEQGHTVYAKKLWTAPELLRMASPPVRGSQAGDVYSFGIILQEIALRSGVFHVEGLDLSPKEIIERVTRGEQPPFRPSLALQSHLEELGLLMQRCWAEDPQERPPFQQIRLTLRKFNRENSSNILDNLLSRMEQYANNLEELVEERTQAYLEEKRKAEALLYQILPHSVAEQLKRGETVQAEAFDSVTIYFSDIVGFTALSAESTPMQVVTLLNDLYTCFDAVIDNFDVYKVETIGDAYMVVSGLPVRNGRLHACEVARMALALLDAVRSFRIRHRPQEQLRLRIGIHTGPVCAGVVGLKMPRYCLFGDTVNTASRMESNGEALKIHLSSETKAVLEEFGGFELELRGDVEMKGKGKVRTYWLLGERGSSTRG
# Method in brief: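 Receptor antagonism read as cGMP-dependent luminescence in hNpr1/pGS-40F HEK293 cells: pre-read after 30 min compound exposure, post-read 20 min after hNppA agonist at 0.1 nM final, all at room temperature, protected from light; A-71915 titration as control.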
# [15] = target: Atrial natriuretic peptide receptor 2 (Homo sapiens) (UniProt P20594); assay: Natriuretic polypeptide receptor (hNpr2) antagonism - Pilot subtype selectivity assay (AID 1347050; calls by dose curve)
# Chain of Atrial natriuretic peptide receptor 2 (Homo sapiens) (P20594 whole entry, looked up): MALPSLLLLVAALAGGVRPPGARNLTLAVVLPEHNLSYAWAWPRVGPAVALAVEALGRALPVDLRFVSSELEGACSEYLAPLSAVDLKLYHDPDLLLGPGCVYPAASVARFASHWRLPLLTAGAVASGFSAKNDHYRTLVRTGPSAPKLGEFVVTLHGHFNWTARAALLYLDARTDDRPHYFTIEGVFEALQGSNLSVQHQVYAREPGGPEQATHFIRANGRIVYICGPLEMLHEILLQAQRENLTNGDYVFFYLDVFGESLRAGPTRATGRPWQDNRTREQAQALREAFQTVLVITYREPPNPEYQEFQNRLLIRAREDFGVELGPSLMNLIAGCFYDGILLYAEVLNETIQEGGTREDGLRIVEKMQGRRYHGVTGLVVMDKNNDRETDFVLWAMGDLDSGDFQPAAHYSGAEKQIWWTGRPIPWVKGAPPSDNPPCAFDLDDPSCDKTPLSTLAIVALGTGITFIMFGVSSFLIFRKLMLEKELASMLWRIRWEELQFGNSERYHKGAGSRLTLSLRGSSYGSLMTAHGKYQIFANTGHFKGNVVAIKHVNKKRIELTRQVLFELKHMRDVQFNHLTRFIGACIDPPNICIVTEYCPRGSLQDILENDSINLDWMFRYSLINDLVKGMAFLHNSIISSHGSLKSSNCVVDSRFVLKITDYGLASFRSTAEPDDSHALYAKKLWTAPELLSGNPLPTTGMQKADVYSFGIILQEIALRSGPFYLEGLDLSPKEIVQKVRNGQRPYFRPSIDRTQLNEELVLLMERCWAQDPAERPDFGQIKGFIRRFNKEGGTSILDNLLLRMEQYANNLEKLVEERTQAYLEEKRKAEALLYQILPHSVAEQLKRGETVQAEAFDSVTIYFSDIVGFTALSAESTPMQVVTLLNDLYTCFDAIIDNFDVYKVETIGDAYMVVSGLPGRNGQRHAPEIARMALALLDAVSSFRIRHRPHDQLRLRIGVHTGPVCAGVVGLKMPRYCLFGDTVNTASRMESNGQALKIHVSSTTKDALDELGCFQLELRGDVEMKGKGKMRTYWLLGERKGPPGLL
# Method in brief: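 Antagonist mode: compounds (LOPAC1280, seven 1:5 dilutions) added 30 min before 1 nM hNppC stimulation of hNpr2-HEK293 cGMP-sensor cells; luminescence read before and 20 min after agonist at ambient temperature.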
# [16] = target: Parathyroid hormone/parathyroid hormone-related peptide receptor (Homo sapiens) (UniProt Q03431); assay: qHTS for PTHR1 Agonists: Optimization Screen against the NCGC LOPAC library (AID 1347079);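 further: GloSensor cAMP luminescence in HEK-293 GP2 cells expressing human PTHR1 with IBMX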
# Chain of Parathyroid hormone/parathyroid hormone-related peptide receptor (Homo sapiens) (Q03431 whole entry, looked up): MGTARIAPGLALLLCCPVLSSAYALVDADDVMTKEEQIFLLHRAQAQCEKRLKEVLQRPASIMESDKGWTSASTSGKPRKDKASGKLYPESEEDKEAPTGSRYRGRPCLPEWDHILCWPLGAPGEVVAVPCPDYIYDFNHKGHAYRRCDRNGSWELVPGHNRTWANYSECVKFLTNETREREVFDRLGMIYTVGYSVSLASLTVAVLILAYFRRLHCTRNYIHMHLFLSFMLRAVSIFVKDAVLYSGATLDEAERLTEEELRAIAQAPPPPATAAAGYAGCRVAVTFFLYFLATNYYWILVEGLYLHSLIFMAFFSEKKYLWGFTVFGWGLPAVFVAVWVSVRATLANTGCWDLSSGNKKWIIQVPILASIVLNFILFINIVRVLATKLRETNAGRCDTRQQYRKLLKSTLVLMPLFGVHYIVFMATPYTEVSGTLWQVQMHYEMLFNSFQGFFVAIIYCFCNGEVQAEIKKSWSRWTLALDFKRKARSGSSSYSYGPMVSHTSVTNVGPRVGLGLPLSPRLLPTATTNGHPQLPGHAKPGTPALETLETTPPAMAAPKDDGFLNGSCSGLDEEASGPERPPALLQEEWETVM
# Method in brief: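 Signal increase flags agonism. GP2 cells, derived from HEK-293, express human PTHR1 and a GloSensor cAMP construct.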
Structure (SMILES),Potency [1],Potency [2],Potency [3],Potency [4],Potency [5],Potency [6],Potency [7],Potency [8],Potency [9],Potency [10],Potency [11],outcome [12],Potency [13],outcome [14],outcome [15],outcome [16]
CC(=O)Oc1cc2c(s1)CCN(C(C(=O)C1CC1)c1ccccc1F)C2 (stereo not drawn),inactive,2.35 µM (active),3.72 µM (active),2.96 µM (active),inactive,inactive,inactive,1.48 µM (active),–,–,–,–,–,–,–,–
C=C1C(=O)[C@@]23C(CC[C@@H]1[C@H]2O)[C@@]12CO[C@]3(O)[C@@H](O)[C@@H]1C(C)(C)CC[C@@H]2O (stereo partly drawn),inactive,7.43 µM (active),4.18 µM (active),5.26 µM (active),–,9.35 µM (active),16.5 µM (active),2.35 µM (active),6.62 µM (active),8.33 µM (active),–,–,–,–,–,–
O=C(O)C=Cc1ccc(O)c(O)c1,inactive,8.33 µM (active),23.5 µM (active),20.9 µM (active),inactive,inactive,inactive,7.43 µM (active),18.7 µM (active),inactive,–,–,–,–,–,–
CC(C)C(=O)Oc1ccc(CO)cc1[C@H](CCN(C(C)C)C(C)C)c1ccccc1,inactive,inactive,inactive,–,inactive,inactive,inactive,inactive,inactive,inactive,–,–,–,–,–,–
O=C(Nc1cc(Cl)cc2c1[nH]c1cnccc12)c1cccnc1,inactive,–,–,26.4 µM (active),inactive,inactive,inactive,–,23.5 µM (active),–,inactive,–,–,–,–,–
O=c1cc(-c2ccccc2)oc2cc(O)c(O)c(O)c12,inactive,20.9 µM (active),–,–,inactive,inactive,inactive,inactive,23.5 µM (active),inactive,–,–,–,–,–,–
O=C(CCc1ccc(O)cc1)c1c(O)cc(O)cc1O[C@@H]1O[C@H](CO)[C@H](O)[C@H](O)[C@H]1O,inactive,inactive,inactive,inactive,inactive,inactive,inactive,–,inactive,inactive,–,–,–,–,–,–
C[N+]1(C)[C@@H]2CC(OC(=O)[C@H](CO)c3ccccc3)C[C@H]1[C@H]1O[C@@H]12 (stereo partly drawn),inactive,inactive,inactive,inactive,inactive,inactive,inactive,inactive,inactive,inactive,–,inactive,–,–,–,–
CO[C@H]1C=CC=C(C)C(=O)NC2=CC(=O)C(NCCN(C)C)=C(C[C@@H](C)C[C@H](OC)[C@@H](O)[C@@H](C)C=C(C)[C@@H]1OC(N)=O)C2=O,inactive,0.235 µM (active),0.235 µM (active),0.0469 µM (active),7.43 µM (active),–,0.262 µM (active),3.72 µM (active),0.235 µM (active),0.0526 µM (active),–,–,–,–,–,–
Cc1ccc(C(=O)Nc2cccc(C(F)(F)F)c2)cc1Nc1nc(-c2cccnc2)nc2c1cnn2C,inactive,14.8 µM (active),13.2 µM (active),13.2 µM (active),inactive,14.8 µM (active),inactive,14.8 µM (active),18.7 µM (active),7.43 µM (active),–,–,–,–,–,–
C[N+](C)(C)CC(=O)O,inactive,inactive,inactive,inactive,–,–,inactive,inactive,inactive,inactive,–,–,–,–,–,–
CCCCCNC(=O)N1CCC(CN(Cc2ccc(Cl)cc2)Cc2ccc([N+](=O)[O-])s2)C1 (stereo not drawn),inactive,20.9 µM (active),–,–,–,–,inactive,–,–,inactive,–,–,–,–,–,–
CCCCCN(C)CCC(O)(P(=O)(O)O)P(=O)(O)O,inactive,inactive,inactive,inactive,–,–,inactive,inactive,inactive,inactive,–,–,inactive,inactive,inactive,inactive
CC[C@@]1(O)C[C@H](O[C@H]2C[C@H](N(C)C)[C@H](O[C@H]3C[C@H](O)[C@H](O[C@H]4CCC(=O)[C@H](C)O4)[C@H](C)O3)[C@H](C)O2)c2c(cc3c(c2O)C(=O)c2c(O)cccc2C3=O)[C@@H]1C(=O)OC,inactive,0.59 µM (active),0.296 µM (active),inactive,–,inactive,–,–,0.187 µM (active),0.372 µM (active),–,–,–,–,–,–
CC[C@]1(O)C[C@@H]2CN(CCc3c([nH]c4ccccc34)[C@@](C(=O)OC)(c3cc4c(cc3OC)N(C=O)[C@@H]3C45CCN4CC=C[C@](CC)([C@H]45)[C@@H](OC(C)=O)[C@]3(O)C(=O)OC)C2)C1 (stereo partly drawn),inactive,16.6 µM (active),–,inactive,inactive,–,inactive,–,20.9 µM (active),–,–,–,–,–,–,–
CO[C@H]1C(=O)[C@]2(C)[C@@H](OC)C[C@H]3OC[C@@]3(OC(C)=O)[C@H]2[C@H](OC(=O)c2ccccc2)[C@]2(O)C[C@H](OC(=O)[C@H](O)[C@@H](NC(=O)OC(C)(C)C)c3ccccc3)C(C)=C1C2(C)C,inactive,inactive,inactive,inactive,0.001 µM (active),–,1.47 µM (active),–,inactive,–,–,–,–,–,–,–
NS(=O)(=O)c1cccc2c1C(=O)c1cccc(O)c1C2=O,inactive,18.7 µM (active),11.8 µM (active),1.87 µM (active),–,3.32 µM (active),inactive,0.935 µM (active),18.7 µM (active),0.59 µM (active),–,–,–,–,–,–
